Data published in PubChem BioAssay AID2284163 (EPA ToxCast).
Calls of active or inactive are those of the source. Rule for the calls: active = hit-call score of the fitted dose curve at least 0.9, where 1 is the maximum; inactive = score below 0.9.

Each compound was assayed against Oxytocin receptor (Homo sapiens) (UniProt P30559) (assay: ERF_FR_GPCR_hOXTR: Eurofins (ERF) G Protein-Coupled Receptor (GPCR) Radioligand Binding LeadHunter Assay for human Vasopressin / Oxytocin Receptor OT Agonism).
Method: ERF_FR_GPCR_hOXTR is a biochemical, single-readout assay that uses extracted gene-proteins in a cell-free assay. Measurements were taken 2 hour after chemical dosing in a 96-well plate. See OT Human Vasopressin / Oxytocin GPCR Binding (Agonist Radioligand) Assay, Cerep.ERF_FR_GPCR_hOXTR is an assay component calculated from the ERF_FR_GPCR_hOXTR assay. It is designed to measure radioligand binding using a type of binding reporter as detected by scintillation counting with radiometry technology.Data from the assay component ERF_FR_GPCR_hOXTR was analyzed at the assay endpoint, ERF_FR_GPCR_hOXTR, in the positive analysis fitting direction relative to DMSO as the negative control and baseline of activity. Using a type of binding reporter, gain-of-signal activity can be used to understand changes in binding as they relate to gene OXTR. To generalize the intended target to other relatable targets, this assay endpoint is annotated to the gpcr intended target family, where the subfamily is vasopressin and oxytocin.
Human cells are incubated for 60 minutes at room temprature with [3H] Oxytocin ligand (0.8 nM) and OXYTOCIN as control inhibitor. Test Sample Requirements: Minimum for 1) Screen: 60 ul of 10 mM stock -OR- 1 mg (pre-weighed) for 10 uM final testing. 2) Dose Response: 90 ul of 10 mM stock -OR- 1 mg (pre-weighed) for a top concentration at 10 uM.

Oxytocin receptor (Homo sapiens), sequence (P30559 whole entry, looked up): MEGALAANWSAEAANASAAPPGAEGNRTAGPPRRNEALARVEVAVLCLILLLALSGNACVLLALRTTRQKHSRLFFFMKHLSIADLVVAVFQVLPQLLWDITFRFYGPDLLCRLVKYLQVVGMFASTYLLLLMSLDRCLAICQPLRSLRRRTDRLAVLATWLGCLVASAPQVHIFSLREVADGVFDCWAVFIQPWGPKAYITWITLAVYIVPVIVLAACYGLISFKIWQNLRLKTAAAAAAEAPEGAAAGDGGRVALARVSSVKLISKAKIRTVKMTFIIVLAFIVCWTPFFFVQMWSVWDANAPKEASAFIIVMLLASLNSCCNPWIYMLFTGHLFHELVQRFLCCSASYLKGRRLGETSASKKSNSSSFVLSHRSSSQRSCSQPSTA

Row | Compound | outcome
1 | CCCCC[C@H](O)CC(=O)CCc1ccc(O)c(OC)c1 | inactive
